PubChem BioAssay (NCATS)
Records with an inconclusive call do not appear. Calls of active or inactive are those of the source. Unless noted, calls come from the whole dose curve; as a rule, active = well fitted curve in the direction sought with a large enough effect; inconclusive = small, poorly fitted or top-dose-only effect, or another doubt; inactive = no such curve, though single readings can be large; an effect the other way counts as inactive or inconclusive.

Tests used:
JEG-3 = assay: Primary qHTS to identify gynecologic anti-cancer compounds using libraries of approved drugs and bioactive compounds (AID 1345084); details: Gynecologic cancer cell panel viability, ATPlite luminescence, 48 h; series mostly up to 57.5 µM; note: % is set by controls: 0 for no effect and ±100 for the full control effect; nearly all actives have a fitted effect of over 55% in size
Method in brief: (§1)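 In this quantitative HTS, cell killing is estimated from loss of ATP-dependent luciferase light. Cells see five compound concentrations over a 48 h exposure.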

PA-1 = assay: as above; details: Gynecologic cancer cell panel viability, ATPlite luminescence, 48 h; series mostly up to 57.5 µM
Method in brief: as §1

Tov-21-G = assay: as above; details: Gynecologic cancer cell panel viability, ATPlite luminescence, 48 h; series mostly up to 57.5 µM
Method in brief: as §1

Tov112D = assay: as above; details: Gynecologic cancer cell panel viability, ATPlite luminescence, 48 h; series mostly up to 57.5 µM
Method in brief: as §1

[1] = Drug repurposing screens with cells derived from glioblastoma tumor samples (AID 1345199); details: GBM patient neurospheres viability, ATP luminescence, 48 h; note: nearly all actives have a fitted effect of over 40% in size; note: potency is the fitted concentration of half-maximal effect; for activity, negative = cell killing: % is set by controls: 0 for no effect and ±100 for the full control effect
Method in brief: (§2)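 Four patient lines of CD133+ GBM neurospheres were screened at several concentrations; hits were retested in those lines plus three slower-growing GBM lines, using 48-hour treatment and ATP-based viability.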

astro = assay: as above; details: viability, ATP luminescence, 48 h; series mostly up to 45.9 µM
Method in brief: as §2

OV90 = assay: Primary qHTS to identify gynecologic anti-cancer compounds using libraries of approved drugs and bioactive compounds (AID 1345084); details: Gynecologic cancer cell panel viability, ATPlite luminescence, 48 h; series mostly up to 57.5 µM; note: % is set by controls: 0 for no effect and ±100 for the full control effect; nearly all actives have a fitted effect of over 55% in size
Method in brief: as §1

SKOV3 = assay: as above; details: Gynecologic cancer cell panel viability, ATPlite luminescence, 48 h; series mostly up to 57.5 µM
Method in brief: as §1

[2] = biological target: Nuclear receptor subfamily 1 group I member 2 (Rattus norvegicus) (UniProt Q9R1A7); assay: qHTS assay for small molecule activators of the rat pregnane X receptor (rPXR) signaling pathway (AID 651751; call rule not given here; note: 0% is about no effect); details: rPXR reporter cells, luciferase (One-Glo), 24 h
Nuclear receptor subfamily 1 group I member 2 (Rattus norvegicus), sequence (Q9R1A7 whole entry, looked up): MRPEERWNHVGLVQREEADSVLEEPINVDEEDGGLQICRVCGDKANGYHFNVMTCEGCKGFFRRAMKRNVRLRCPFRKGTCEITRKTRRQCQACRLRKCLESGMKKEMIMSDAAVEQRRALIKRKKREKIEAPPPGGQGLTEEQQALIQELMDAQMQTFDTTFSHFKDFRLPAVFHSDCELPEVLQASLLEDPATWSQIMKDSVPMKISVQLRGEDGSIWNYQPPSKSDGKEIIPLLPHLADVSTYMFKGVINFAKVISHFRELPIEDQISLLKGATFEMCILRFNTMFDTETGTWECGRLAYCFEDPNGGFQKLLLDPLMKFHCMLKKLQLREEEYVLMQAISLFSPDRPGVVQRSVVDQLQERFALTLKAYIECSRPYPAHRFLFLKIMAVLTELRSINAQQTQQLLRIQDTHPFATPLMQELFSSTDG

[3] = at 45.9 µM (top of the series), tumour line B
[4] = at 45.9 µM (top of the series), tumour line D
[5] = at 46 µM (top of the series), tumour line A
[6] = at 46.1 µM (top of the series), tumour line C
[7] = at 20 µM (top of the series), tumour line C
[8] = at 21.2 µM (top of the series), tumour line B
[9] = at 21.3 µM (top of the series), tumour line A
[10] = at 21.2 µM (top of the series), tumour line D

CC(CSC(=O)c1ccccc1)C(=O)N1C[C@@H](Sc2ccccc2)C[C@H]1C(=O)O (stereo partly specified)
inactive: outcome (JEG-3) | outcome (PA-1) | outcome (Tov-21-G) | outcome (Tov112D) | activity, negative = cell killing [1, 3] -5.59% | activity, negative = cell killing [1, 4] 5.1% | activity, negative = cell killing [1, 5] -20.1% | activity, negative = cell killing [1, 6] -14.7% | outcome (astro)

COC(=O)c1ccccc1C(=O)c1ccc(OCCN2CCCCC2)cc1
inactive: outcome (PA-1) | outcome (Tov-21-G) | outcome (Tov112D) | activity, negative = cell killing [1, 3] -26.9%
active: Potency ([1]; tumour line A) 7.08 µM | Potency ([1]; tumour line C) 20.6 µM | Potency ([1]; tumour line D) 12.6 µM

CC[C@]12CCCN3CCc4c(n(c5ccccc45)[C@@](O)(C(=O)OC)C1)[C@@H]32
inactive: outcome (JEG-3) | Potency (OV90) | outcome (PA-1) | outcome (Tov-21-G) | outcome (Tov112D) | activity, negative = cell killing [1, 3] -12.1% | activity, negative = cell killing [1, 4] 5.83% | activity, negative = cell killing [1, 6] -21.5% | outcome (astro)
active: Potency ([1]; tumour line A) 17.8 µM

CNCc1ccccc1
inactive: outcome (PA-1) | outcome (SKOV3) | outcome (Tov-21-G) | outcome (Tov112D) | activity, negative = cell killing [1, 3] -13% | activity, negative = cell killing [1, 4] -15.9% | activity, negative = cell killing [1, 5] -19.4% | activity, negative = cell killing [1, 6] -9.99% | outcome (astro)

Cc1c(NC(C)C)c(=O)n(-c2ccccc2)n1C
inactive: outcome (JEG-3) | Potency (OV90) | outcome (PA-1) | outcome (Tov-21-G) | outcome (Tov112D) | activity, negative = cell killing [1, 3] 0.947% | activity, negative = cell killing [1, 4] -9.1% | activity, negative = cell killing [1, 6] -2.3% | outcome (astro)

O=C(O)[C@@H]1[C@H]2C[C@H]3c4[nH]c5ccccc5c4CCN3C[C@@H]2CC[C@@H]1O
inactive: outcome (JEG-3) | outcome (PA-1) | outcome (SKOV3) | outcome (Tov-21-G) | outcome (Tov112D) | activity, negative = cell killing [1, 7] -17% | activity, negative = cell killing [1, 8] 2.22% | activity, negative = cell killing [1, 9] -34.6% | outcome (astro)

COc1ccc(Cc2cnc(N)nc2N)cc1OC
inactive: outcome (JEG-3) | Potency (OV90) | outcome (PA-1) | outcome (Tov-21-G) | outcome (Tov112D) | activity, negative = cell killing [1, 3] 11% | activity, negative = cell killing [1, 4] -18.1% | activity, negative = cell killing [1, 6] -4.34% | outcome (astro)

Cc1ncc(CO)c(CN)c1O
inactive: outcome (Tov-21-G) | outcome (Tov112D) | activity, negative = cell killing [1, 3] 0.478% | activity, negative = cell killing [1, 4] 6.58% | activity, negative = cell killing [1, 5] -23.9% | activity, negative = cell killing [1, 6] -87% | outcome (astro)

O=C(O)COC(=O)Cc1ccccc1Nc1c(Cl)cccc1Cl
inactive: outcome (JEG-3) | Potency (OV90) | outcome (PA-1) | outcome (Tov-21-G) | outcome (Tov112D) | activity, negative = cell killing [1, 7] -2.19% | activity, negative = cell killing [1, 8] -12.4% | activity, negative = cell killing [1, 10] -4.64% | activity, negative = cell killing [1, 9] -12.9% | outcome (astro)

O=C(CCBr)N1CCN(C(=O)CCBr)CC1
inactive: outcome (JEG-3) | Potency (OV90) | outcome (PA-1) | outcome (Tov-21-G) | outcome (Tov112D) | activity, negative = cell killing [1, 3] -9.14% | activity, negative = cell killing [1, 4] -7.7% | activity, negative = cell killing [1, 6] -5.97% | outcome (astro)

CC(=O)Oc1cccc(O)c1
inactive: outcome (JEG-3) | outcome (PA-1) | outcome (SKOV3) | outcome (Tov-21-G) | outcome (Tov112D) | activity, negative = cell killing [1, 3] -1.54% | activity, negative = cell killing [1, 4] -17.1% | activity, negative = cell killing [1, 5] -23.9% | activity, negative = cell killing [1, 6] -11% | outcome (astro)

CC(=O)Nc1ccc(OCCOCCOc2ccc(NC(C)=O)cc2)cc1
inactive: outcome (JEG-3) | Potency (OV90) | outcome (PA-1) | outcome (Tov-21-G) | outcome (Tov112D) | activity, negative = cell killing [1, 3] -5.83% | activity, negative = cell killing [1, 6] -16.3% | outcome (astro)

OC(CCN1CCCC1)(c1ccccc1)C1CCCCC1 (stereo unspecified)
inactive: outcome (JEG-3) | outcome (PA-1) | outcome (SKOV3) | outcome (Tov-21-G) | outcome (Tov112D) | activity, negative = cell killing [1, 7] 3.06% | activity, negative = cell killing [1, 8] -6.65% | activity, negative = cell killing [1, 10] -11.6% | outcome (astro)

O=C(O)/C=C/c1ccc(Cn2ccnc2)cc1
inactive: outcome (JEG-3) | outcome (PA-1) | outcome (SKOV3) | outcome (Tov-21-G) | outcome (Tov112D) | activity, negative = cell killing [1, 7] 0.197% | activity, negative = cell killing [1, 8] -8.95% | activity, negative = cell killing [1, 10] -11.8% | activity, negative = cell killing [1, 9] -28.4% | outcome (astro)

Cc1cc(O)cc(C)c1Cl
inactive: outcome (JEG-3) | outcome (PA-1) | outcome (SKOV3) | outcome (Tov-21-G) | outcome (Tov112D) | activity, negative = cell killing [1, 3] 0.561% | activity, negative = cell killing [1, 4] -6% | activity, negative = cell killing [1, 5] -20% | activity, negative = cell killing [1, 6] 6.74% | outcome (astro) | max response [2] 1.15%

CC(C)NC[C@@H](O)COc1ccc(CC(N)=O)cc1
inactive: outcome (JEG-3) | Potency (OV90) | outcome (PA-1) | outcome (Tov-21-G) | outcome (Tov112D) | activity, negative = cell killing [1, 3] -18.7% | activity, negative = cell killing [1, 4] 5.31% | activity, negative = cell killing [1, 5] 1.1% | activity, negative = cell killing [1, 6] -9.77% | outcome (astro)
